In paper PMC9838217, “Structure of SALL4 zinc finger domain reveals link between AT-rich DNA binding and Okihiro syndrome” one finds binding signal data, which are given here for 30 sequences.

Numbering of substitutions follows the chain as printed.

Holding throughout (experiment): HT-SELEX; high values mean tight binding
What all share (settings): protein: recombinant; vector His6-GST; dsDNA, one strand shown

Test [1] addresses T1, SALL4 ZFC4 WT (HT-SELEX) (Mus musculus, UniProt Q8BX22 870-940).
T1 sequence: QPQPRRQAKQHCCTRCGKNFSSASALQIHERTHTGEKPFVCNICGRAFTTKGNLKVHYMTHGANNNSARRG
The method, boiled down: (§1)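 A 100 µl reaction of 10 mM Tris–HCl pH 7.5, 50 mM NaCl, poly(dI-dC) and DTT held purified recombinant mouse SALL4 zinc finger cluster 4 (residues 870–940, 1 µg) and library DNA (1.5 µg first cycle, 200 ng later) for 10 min at room temperature. Complexes captured on Ni2+ beads were washed, PCR-amplified and reselected for up to 6 cycles, in triplicate, then MiSeq-sequenced and scanned for 6-mers. Binding signal is the read fraction of each canonical k-mer expressed as fold change over the initial random library.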

Test [2] deals with T2, SALL4 ZFC4 R900W (HT-SELEX) (Mus musculus, UniProt Q8BX22 870-940, R900W).
T2 sequence: T1 sequence with R31W
The procedure, abridged:
as §1

The target of test [3] is T3, SALL4 ZFC4 G921D (HT-SELEX) (Mus musculus, UniProt Q8BX22 870-940, G921D).
T3 sequence: T1 sequence with G52D
The procedure, abridged:
as §1

Take CGTGAC: the binding signal was 0.379 ± 0.0323 fold-change vs cycle 0 in test [1], 0.463 ± 0.0197 fold-change vs cycle 0 in test [2] and 0.556 ± 0.043 fold-change vs cycle 0 in test [3].

For the sequence AGGGTA, the values for the binding signal in test [1], in test [2] and in test [3] were 0.87 ± 0.0133 fold-change vs cycle 0, 1 ± 0.0465 fold-change vs cycle 0 and 0.989 ± 0.0135 fold-change vs cycle 0, respectively.

As to AAACAT, the figures for the binding signal in test [1], in test [2] and in test [3] were 1.93 ± 0.14 fold-change vs cycle 0, 1.88 ± 0.0797 fold-change vs cycle 0 and 1.72 ± 0.14 fold-change vs cycle 0, respectively.

Consider ACCCGT, for which the binding signal in test [1] was 0.418 ± 0.0141 fold-change vs cycle 0; in test [2], 0.5 ± 0.0199 fold-change vs cycle 0; in test [3], 0.577 ± 0.0315 fold-change vs cycle 0.

ACCCCA: the binding signal in test [1] was found to be 0.468 ± 0.0336 fold-change vs cycle 0; in test [2], 0.525 ± 0.0104 fold-change vs cycle 0; in test [3] it was 0.602 ± 0.0476 fold-change vs cycle 0.

GTGGAA: the results for the binding signal in test [1], in test [2] and in test [3] were 0.745 ± 0.0414 fold-change vs cycle 0, 0.83 ± 0.0233 fold-change vs cycle 0 and 0.871 ± 0.012 fold-change vs cycle 0, respectively.

As for GACACA, the binding signal in test [1] worked out at 0.629 ± 0.04 fold-change vs cycle 0; in test [2], 0.754 ± 0.0153 fold-change vs cycle 0; in test [3], 0.837 ± 0.0392 fold-change vs cycle 0.

Turning to CAACAA, the binding signal in test [1] amounted to 1.1 ± 0.0197 fold-change vs cycle 0; in test [2], 1.21 ± 0.0488 fold-change vs cycle 0; in test [3] it was 1.2 ± 0.0481 fold-change vs cycle 0.

GTTGCA: the binding signal in test [1] was 0.582 ± 0.0571 fold-change vs cycle 0; in test [2], 0.661 ± 0.0273 fold-change vs cycle 0; in test [3], 0.75 ± 0.0252 fold-change vs cycle 0.

On to AATATA, for which the binding signal was 4.74 ± 0.532 fold-change vs cycle 0 in test [1], 2.49 ± 0.212 fold-change vs cycle 0 in test [2] and 2.16 ± 0.28 fold-change vs cycle 0 in test [3].

Turning to AATGGC, the binding signal was 0.467 ± 0.0217 fold-change vs cycle 0 in test [1], 0.534 ± 0.0101 fold-change vs cycle 0 in test [2] and 0.662 ± 0.067 fold-change vs cycle 0 in test [3].

As to CCCAAC, the binding signal in test [1] amounted to 0.395 ± 0.0223 fold-change vs cycle 0; in test [2] it was 0.437 ± 0.0176 fold-change vs cycle 0; in test [3], 0.544 ± 0.0399 fold-change vs cycle 0.

As to CCTGCA, the binding signal in test [1] is 0.34 ± 0.0217 fold-change vs cycle 0; in test [2], 0.407 ± 0.0271 fold-change vs cycle 0; in test [3], 0.515 ± 0.0759 fold-change vs cycle 0.

With ACTACC, the figures for the binding signal in test [1], in test [2] and in test [3] were 0.799 ± 0.0371 fold-change vs cycle 0, 0.948 ± 0.0381 fold-change vs cycle 0 and 0.968 ± 0.0334 fold-change vs cycle 0, respectively.

On to GTACCA, for which the binding signal came to 0.755 ± 0.0123 fold-change vs cycle 0 in test [1], 0.835 ± 0.0283 fold-change vs cycle 0 in test [2] and 0.893 ± 0.0178 fold-change vs cycle 0 in test [3].

Regarding ACAGTA, the binding signal stood at 1.35 ± 0.0516 fold-change vs cycle 0 in test [1], 1.47 ± 0.111 fold-change vs cycle 0 in test [2] and 1.37 ± 0.127 fold-change vs cycle 0 in test [3].

Take CGCTTA: the binding signal in test [1] is 0.535 ± 0.019 fold-change vs cycle 0; in test [2] it was 0.58 ± 0.0258 fold-change vs cycle 0; in test [3] it was 0.684 ± 0.061 fold-change vs cycle 0.

Turning to ACTGGG, the binding signal in test [1] stood at 0.468 ± 0.0365 fold-change vs cycle 0; in test [2], 0.547 ± 0.0062 fold-change vs cycle 0; in test [3], 0.615 ± 0.0193 fold-change vs cycle 0.

With AAAAGC, the binding signal is 0.816 ± 0.0288 fold-change vs cycle 0 in test [1], 0.899 ± 0.0164 fold-change vs cycle 0 in test [2] and 0.953 ± 0.0234 fold-change vs cycle 0 in test [3].

Turning to TATGCA, the binding signal in test [1] was determined as 1.19 ± 0.0704 fold-change vs cycle 0; in test [2], 1.16 ± 0.0312 fold-change vs cycle 0; in test [3] it was 1.15 ± 0.0173 fold-change vs cycle 0.

For the sequence ACGAGA, the binding signal in test [1] came out at 0.811 ± 0.0345 fold-change vs cycle 0; in test [2], 0.922 ± 0.0447 fold-change vs cycle 0; in test [3], 0.957 ± 0.0409 fold-change vs cycle 0.

As to ATAAGC, the binding signal in test [1] worked out at 1.34 ± 0.0651 fold-change vs cycle 0; in test [2], 1.21 ± 0.0666 fold-change vs cycle 0; in test [3] it was 1.22 ± 0.0552 fold-change vs cycle 0.

For the sequence AGACTG, the results for the binding signal in test [1], in test [2] and in test [3] were 0.764 ± 0.0533 fold-change vs cycle 0, 0.926 ± 0.0316 fold-change vs cycle 0 and 0.92 ± 0.0254 fold-change vs cycle 0, respectively.

Consider AGTCTC, for which the binding signal is 0.837 ± 0.0339 fold-change vs cycle 0 in test [1], 0.9527 ± 0.00762 fold-change vs cycle 0 in test [2] and 1 ± 0.0392 fold-change vs cycle 0 in test [3].

For the sequence AATTCT, the binding signal was 2.05 ± 0.0669 fold-change vs cycle 0 in test [1], 1.99 ± 0.104 fold-change vs cycle 0 in test [2] and 1.8 ± 0.162 fold-change vs cycle 0 in test [3].

CTCACC: the binding signal is 0.488 ± 0.0202 fold-change vs cycle 0 in test [1], 0.56 ± 0.0155 fold-change vs cycle 0 in test [2] and 0.677 ± 0.0522 fold-change vs cycle 0 in test [3].

As for CTGGAA, the binding signal in test [1] was determined as 0.772 ± 0.02 fold-change vs cycle 0; in test [2], 0.891 ± 0.0485 fold-change vs cycle 0; in test [3], 0.926 ± 0.0429 fold-change vs cycle 0.

As to TACTGA, the binding signal worked out at 1.38 ± 0.119 fold-change vs cycle 0 in test [1], 1.53 ± 0.139 fold-change vs cycle 0 in test [2] and 1.42 ± 0.164 fold-change vs cycle 0 in test [3].

For the sequence GAAGGC, the binding signal is 0.304 ± 0.0244 fold-change vs cycle 0 in test [1], 0.39 ± 0.0131 fold-change vs cycle 0 in test [2] and 0.522 ± 0.0691 fold-change vs cycle 0 in test [3].

As to ATGGAA, the binding signal amounted to 1.5 ± 0.0823 fold-change vs cycle 0 in test [1], 1.48 ± 0.0671 fold-change vs cycle 0 in test [2] and 1.36 ± 0.0808 fold-change vs cycle 0 in test [3].
